In PubChem BioAssay:
Where “and” joins values, the source holds several entries; their conditions need not be identical. Equal entries are not always repeated. Calls of active or inactive are those of the source.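 Rule for the calls, unless noted: active = compounds whose cell count with miR-34 switched on is under 0.7 times the count with it off; inactive = the rest.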

Tests used:
[1] = differential killing of epithelial or mesenchymal cells, primary screen, imaging, PC-3E GFP, TEM4-18 mCherry, co-culture (AID 1345086;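 active = compounds killing one labelled cell type while sparing the other, by normalised counts and ratio limits, not self-fluorescent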;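 for all read-outs here: cells exposed to compound for 72 h before imaging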;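 for red/green cell ratio (normalised): normalised mesenchymal count divided by normalised epithelial count so high means epithelial killing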); conditions: imaging cell counts, at 1 µM; for red/green cell ratio (normalised): actives lie on both sides, counts scaled to control wells, 1 = unselective
[2] = sensitizers of A549 cells to miR-34 induction, primary screen, imaging, A549 dox-inducible miR-34, nuclei and caspase counts (AID 1347080); conditions: A549 miR-34 inducible, Hoechst nuclei count, 48 h
[3] = measured here: epithelial PC-3E GFP cell survival
[4] = measured here: mesenchymal TEM4-18 mCherry cell survival
[5] = stronger effect = lower value, cell number ratio, induced over uninduced
[6] = measured here: relative caspase fold change +Dox/-Dox
[7] = measured here: total cells with miR-34 induction, stronger effect = lower value
[8] = measured here: total cells without miR-34 induction

Row | SMILES | red/green cell ratio (normalised) [1] | normalised cell number [1, 3] | normalised cell number [1, 4] | fold change [2, 5] | fold change [2, 6] | cell count [2, 7] | cell count [2, 8]
1 | NC(N)=NCCCC(N)C(=O)O (configuration not stated) | 0.83 (inactive) | 1.05 | 0.87 | 0.874 (inactive) | 0.933 | 8700 | 9960
2 | CO/N=C(/C(=O)NC1C(=O)N2C(C(=O)O)=C(CSc3nnnn3C)CSC12)c1csc(N)n1 (configuration not stated) | 0.91 (inactive) | 1.17 | 1.06 | 0.936 (inactive) | 0.695 | 9050 | 9680
3 | O=C(O)CCCN1CCN([C@H](c2ccccc2)c2ccc(Cl)cc2)CC1 | 0.97 (inactive) | 1.14 | 1.11 | 0.876 (inactive) | 0.778 | 8580 | 9800
4 | O=c1[nH]c(=O)n([C@H]2C[C@H](O)C(CO)O2)cc1I (some centres not stated) | 0.98 (inactive) | 1.09 | 1.07 | 1.01 (inactive) | 0.724 | 7950 | 7880
5 | C[C@@H]1CC2C3CCC4=CC(=O)C=C[C@]4(C)[C@@]3(F)[C@@H](O)C[C@]2(C)[C@H]1C(=O)CO (some centres not stated) | 1.08 (inactive) | 1.08 | 1.16 | 0.893 (inactive) and 0.821 (inactive) | 0.943 and 1.01 | 6390 and 5470 | 7160 and 6670
6 | COc1nc(N)nc2c1ncn2C1O[C@H](CO)[C@@H](O)[C@@H]1O (some centres not stated) | 0.99 (inactive) | 0.92 | 0.91 | 0.89 (inactive) | 0.801 | 7770 | 8740
